Screens deposited in PubChem BioAssay by National Center for Advancing Translational Sciences (NCATS).
LmPK inh – blocks Leishmania mexicana pyruvate kinase activity; Q27686; purified LmPK, Kinase-Glo ATP luminescence, 1 h; Potency, µM (titrated, usually from 57.5 µM), for inactives: at the top dose activity change, negative = inhibition, hits mostly inhibitors; AID 1721; actives 0.37% (n = 290,000)
Target sequence (Q27686 whole entry, looked up): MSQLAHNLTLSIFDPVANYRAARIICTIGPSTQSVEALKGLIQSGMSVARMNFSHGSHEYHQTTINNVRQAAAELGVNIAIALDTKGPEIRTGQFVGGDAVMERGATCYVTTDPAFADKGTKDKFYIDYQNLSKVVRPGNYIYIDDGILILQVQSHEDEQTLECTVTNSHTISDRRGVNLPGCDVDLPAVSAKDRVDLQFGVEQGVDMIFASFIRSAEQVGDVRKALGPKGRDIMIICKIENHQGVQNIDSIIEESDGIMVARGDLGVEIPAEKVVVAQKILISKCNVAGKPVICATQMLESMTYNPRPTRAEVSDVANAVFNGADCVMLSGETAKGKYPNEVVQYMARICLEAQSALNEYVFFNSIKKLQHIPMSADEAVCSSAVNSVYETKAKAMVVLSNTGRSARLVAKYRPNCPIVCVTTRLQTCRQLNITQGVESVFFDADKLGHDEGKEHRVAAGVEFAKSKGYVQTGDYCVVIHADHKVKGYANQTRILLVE
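0.1 nM LmPK, 0.5 mM PEP, 0.1 mM ADP; 50 mM imidazole pH 7.2, 7 mM MgCl2, 50 mM KCl; 1 h RT. Kinase-Glo luminescence readout, normalized to no-enzyme (full inhibition) and uninhibited wells.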
AmpC no deterg – blocks E. coli AmpC beta-lactamase in detergent-free assay; AID 485341; P00811; actives 0.52% (n = 330,000); Potency, µM (highest dose often 57.1 µM), without a hit: top-dose activity change, negative = inhibition, hits mostly inhibitors; AmpC nitrocefin hydrolysis, absorbance 480 nm, 0.0001% Triton;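 also: plate controls were no compound for no effect and no enzyme for full effect; nearly all actives have a fitted effect of over 20% in size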
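AmpC (5.3 nM in the dispensed reagent) in 20 mM phosphate pH 7.0 with 0.01% (detergent screen) or 0.0001% Triton X-100 was preincubated with compounds for 15 min at room temperature. Nitrocefin was then added from an 800 uM solution, and hydrolysis was followed at 480 nm.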
Giardia FBPA inh – blocks Giardia fructose-bisphosphate aldolase activity | A8B2U2 | purified Giardia FBPA | Potency, µM (doses to about 59.6 µM), inactives show at the top dose activity, negative = inhibition, hits mostly inhibitors | actives 0.71% (n = 290,000) | AID 2451; also: nearly all actives have a fitted effect of over 55% in size
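Giardia FBPA (40 nM reagent) was preincubated 10 min at RT with compound (up to 57.5 uM final), then substrate plus GAPDH/TPI/NAD/arsenate coupling system with diaphorase/resazurin was added; resorufin fluorescence (525/598 nm) was read after 20 min.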
AmpC detergent – inhibitors of E. coli AmpC beta-lactamase with detergent; P00811; AmpC hydrolysis of nitrocefin, absorbance 480 nm, 0.01% Triton; Potency, µM (titrated, usually from 114 µM), for inactives: top-dose activity change, negative = inhibition, most hits filed as inhibitors; actives 0.041% (n = 370,000);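 also: 0% = no-compound wells and -100% = no-enzyme wells; nearly all actives have a fitted effect of over 25% in size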
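AmpC (5.3 nM in the dispensed reagent) in 20 mM phosphate pH 7.0 with 0.01% (detergent screen) or 0.0001% Triton X-100 was preincubated with compounds for 15 min at room temperature. Nitrocefin was then added from an 800 uM solution, and hydrolysis was followed at 480 nm.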
AMA1-RON2 inh – disrupts binding of P. falciparum AMA1 to RON2 | AID 720542 | AlphaScreen AMA1-biotinylated RON2 peptide binding | actives 0.2% (n = 360,000) | Potency, µM (highest dose often 58.2 µM), inactives show top-dose activity change, negative = inhibition, most hits filed as inhibitors;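 also: 0% = vehicle wells and -100% = peptide control; nearly all actives have a fitted effect of over 45% in size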
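AMA1 (3D7) with his tag at 25 nM final met compounds first, then biotinylated RON2 peptide at 25 nM; detection used donor plus acceptor beads, 10 µg/mL apiece, read by AlphaScreen after 30 min at room temperature.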
Numbers without * were called inactive; ? = inconclusive; . = no result given; [ ] = another dose, or the depositor's remark. This is a sample that favours compounds with a hit; in the whole collection about 1.3% have one here. Calls follow the shape of the dose curve; as a rule, active = well fitted curve in the direction sought with a large enough effect; inconclusive = small, poorly fitted or top-dose-only effect, or another doubt; inactive = no such curve, though single readings can be large; an effect the other way counts as inactive or inconclusive. Unless noted, % is scaled to controls: 0 for no effect and ±100 for the full control effect; potency is read from the fitted curve at half-maximal effect.

SMILES	LmPK inh	AmpC no deterg	Giardia FBPA inh	AmpC detergent	AMA1-RON2 inh
COC(=O)[C@]12CCCCC=C1N(CCc1ccc(OC)c(OC)c1)C(=O)[C@H](CC(=O)NCc1ccc(C)o1)C2	.	.	.	.	-10.8%
CC(C)CCn1c(=O)c2sccc2n2c(CCCC(=O)NC(C)c3ccccc3)nnc12 (configuration not stated)	.	.	.	19.1%	.
Cn1cnnc1SCC(=O)Nc1nc(-c2ccccc2)cs1	-3.0%	-21.0%	-3.7%	79.4µM*	1.6%
CCN(CC)C(=O)CSc1nc(-c2ccc(C)cc2)nc2c1Cc1c(CO)cnc(C)c1O2	.	.	.	-2.2%	.
CN(C)/N=C/c1cc([N+](=O)[O-])ccc1O	0.7%	-17.8%	-0.6%	-0.8%	66.8%
Cc1ccc(C)c(NC(=O)CSc2nnc(-c3ccccc3)o2)c1	5.3%	39.8µM*	4.2%	?	6.1%
Clc1ccc(-c2nc3cnccn3c2Nc2ccc3c(c2)OCO3)cc1	-1.4%	22.4µM*	0.5%	?	-29.1%
COc1ccccc1N1CCN(C(=O)c2nc(SC)ncc2Cl)CC1	.	.	.	-3.0%	.
NCC(O)c1cc(O)c(O)cc1F (configuration not stated)	.	-10.3%	5.61µM*	?	?
Nc1nn(-c2ccccc2)nc1C(=O)OCc1c(F)cccc1Cl	.	.	.	-0.8%	.
CCOC(=O)c1cc(C(=O)c2cc(Cl)ccc2O)coc1=N	-0.6%	5.01µM*	3.7%	-3.2%	6.1%
CC1C/C(=C/c2cccs2)C(=O)/C(=C/c2cccs2)C1 (configuration not stated)	2.0%	-20.3%	-5.3%	-11.2%	?
CC(=O)NC1CC2CCCC(C1)N2C(=O)Nc1ccc(Cl)cc1 (configuration not stated)	.	.	.	.	-9.1%
CN(N=Cc1ccccc1)C(=S)Nc1ccccc1	.	.	.	.	-1.7%
CSCCC(NC(=O)COc1ccccc1)C(=O)OCC(=O)c1ccccc1 (configuration not stated)	.	1.7%	.	2.7%	-4.2%
Clc1ccc(CNc2ccc(N3CCN(Cc4ccccc4)CC3)cc2)cc1	0.2%	24.7%	-0.5%	-0.6%	7.94µM*
COc1ccc(Nc2ccnc3ccccc23)cc1	7.5%	-19.4%	-11.5%	-12.4%	-3.2%
O=C(NCC(c1ccco1)N1CCc2ccccc21)C(=O)Nc1ccccc1F (configuration not stated)	.	-25.2%	.	-22.3%	?
COc1cc(/C=N/n2cc(-c3ccccc3)[nH]c2=S)cc(OC)c1O	2.51µM*	-32.3%	-7.7%	-7.6%	67.4%
CCN1/C(=C\C(=S)Nc2ccccc2)Sc2ccccc21	-1.1%	-38.4%	-8.8%	0.8%	39.2%
NC(=O)c1ccc(NC(=O)CSc2nc3ccccc3c(=O)n2CCCN2CCOCC2)cc1	.	-17.2%	.	-1.7%	0.0%
Cc1ccc(C)c2[nH]c(=O)c(CCNC(=O)C(C)(C)C)cc12	7.4%	39.8µM*	0.4%	-4.2%	-3.7%
CCCCOc1ccc(N2C(=O)CC(N(O)c3ccccc3)C2=O)cc1 (configuration not stated)	0.7%	-20.6%	1.7%	-7.0%	8.6%
Cc1ccnc(Nc2nc(-c3ccc(O)c(O)c3)cs2)c1	?	-23.3%	-22.6%	1.9%	35.0%
COc1ccccc1N1C(=O)CC(Sc2n[nH]c(-c3cccc(C)c3)n2)C1=O (configuration not stated)	-11.0%	15.8µM*	-11.0%	-6.1%	15.1%
SMILES	LmPK inh	AmpC no deterg	Giardia FBPA inh	AmpC detergent	AMA1-RON2 inh
NC1=C(Cl)C(=O)c2ccccc2C1=O	.	.	.	.	2.3%
O=c1[nH]c2c(s1)C(c1ccc(O)cc1)C1C3CCC(C3)C1S2 (configuration not stated)	-4.4%	44.7µM*	-1.9%	-13.7%	7.3%
N#CCCN1CCN(S(=O)(=O)c2ccc(C3CCCCC3)cc2)CC1	.	140.3%	.	4.3%	-10.1%
CC1CCCCC1NS(=O)(=O)c1ccc(S(=O)(=O)N2CCN(CCC#N)CC2)cc1 (configuration not stated)	-3.8%	44.7µM*	-3.6%	?	17.8%
O=[N+]([O-])c1c(Nc2ccccn2)cc(Cl)c2nonc12	-8.7%	-14.4%	0.446µM*	-11.1%	-17.8%
CCn1cc(/C=N/NC(=O)c2ccc(C#N)cc2F)c2ccccc21	3.1%	-30.7%	15.8µM*	-0.8%	10.8%
Cc1ccc(O)c(CO)n1	-1.1%	-0.2%	1.3%	3.3%	-6.5%
Cc1cc(C(=O)OCC(=O)Nc2sc3c(c2C#N)CCC(C)C3)c2ccccc2n1 (configuration not stated)	4.7%	14.1µM*	-0.4%	2.3%	-8.4%
CCN1CCN(Cc2c(O)ccc3c(=O)c(Oc4ccccc4C(C)C)c(C(F)(F)F)oc23)CC1	.	.	.	3.8%	.
O=C1C(Cl)=C(Cl)C(=O)C(Cl)=C1Cl	.	.	0.561µM*	.	.
Cc1ccnc(Nc2nc3ccccc3o2)n1	22.4µM*	0.0%	0.9%	?	147.6%
c1ccc(-c2cn(C[C@H]3CC[C@@H]([C@@H]4CC[C@H](Cn5cc(-c6ccccn6)nn5)O4)O3)nn2)nc1	-4.1%	27.6%	4.2%	1.2%	1µM*
COc1ccc2ccc3c(c2c1)N=C[C@]1(O3)N(C)c2ccccc2C1(C)C	0.2%	-45.3%	8.89µM*	?	?
O=C(/C=C/c1ccccc1)NC(=S)N1C[C@H]2C[C@H](C1)c1cccc(=O)n1C2	-0.8%	-19.5%	?	-13.1%	43.0%
O=C(Nc1nc(-c2ccccc2)cs1)C1c2ccccc2Oc2ccccc21	-0.7%	0.178µM*	0.4%	5.3%	0.0%
CC(C)c1ccc(-c2nn(-c3ccccc3)cc2C(=O)NCC2CCCO2)cc1 (configuration not stated)	.	167.3%	.	-11.8%	1.3%
O=C(NCC(c1ccco1)N1CCc2ccccc21)C(=O)Nc1ccccc1 (configuration not stated)	.	10µM*	.	?	-5.8%
COc1ccc(N2CCN(C(=O)c3cccnc3SCc3cccc(Br)c3)CC2)cc1	-5.4%	113.1%	-5.5%	4.5%	31.6µM*
Cc1cccc(C(=O)NC2CCN(S(=O)(=O)c3ccc(F)cc3)CC2)c1	1.8%	-14.9%	3.3%	-8.6%	-9.8%
COC(=O)c1ccccc1NC1c2ccccc2C(=O)N1c1cccnc1 (configuration not stated)	-2.2%	7.08µM*	3.3%	?	46.9%
Cc1cccc(-c2nc(C)c(CCNC(=O)c3cccs3)s2)c1	.	.	.	-2.9%	.
COc1ccc(N2CCN(c3oc(Cc4ccccc4)nc3C#N)CC2)cc1	0.3%	-12.0%	0.9%	3.4%	16.8µM*
CSCCC(NS(=O)(=O)c1ccc2ccccc2c1)C(=O)OCC(=O)c1ccc(C(C)C)cc1 (configuration not stated)	4.8%	7.94µM*	-0.7%	-7.0%	-12.9%
CCc1c(C)nc(SCC(=O)NNC(=O)Cc2ccc(OC)cc2)[nH]c1=O	1.6%	-0.2%	0.8%	5.4%	71.2%
CCCCCOc1ccc(N2C(=O)CC(N(O)c3ccccc3)C2=O)cc1 (configuration not stated)	3.8%	20µM*	-0.8%	?	11.5%
O=C(CN(CC1CCCO1)C(=O)CNS(=O)(=O)c1ccccc1)NCc1ccco1 (configuration not stated)	3.3%	55.1%	12.5%	-3.8%	13.5%
